Among the data in publication PMC11006913 are binding signal values, retold here.

Common to all, as to test: PBM; 200 nM protein, PBS
Conditions in all cases: dsDNA, one strand shown

The target of assay [1] is HOXA7 (Homo sapiens, UniProt P31268 116-202).
Assay [2] addresses HOXA7 (Homo sapiens, UniProt P31268 116-202, W177C).
Assay [3] deals with ALX3 (Homo sapiens, UniProt O95076 139-225).
Assay [4] addresses ALX3 (Homo sapiens, UniProt O95076 139-225, L168Q).
The target of assay [5] is ALX3 (Homo sapiens, UniProt O95076 139-225, L168V).
Assay [6] concerns the target ALX3 (Homo sapiens, UniProt O95076 139-225, N203S).
The next assay deals with T1, NKX2-6 (Homo sapiens, UniProt A6NCS4 118-204, F151L).
T1 sequence: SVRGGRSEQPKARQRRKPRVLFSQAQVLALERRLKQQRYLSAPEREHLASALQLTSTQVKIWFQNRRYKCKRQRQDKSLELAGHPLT

Another assay addresses PITX2 (Homo sapiens, UniProt Q99697 72-157).
Assay [7] addresses PROP1 (Homo sapiens, UniProt O75360 56-141).
Assay [8] deals with PROP1 (Homo sapiens, UniProt O75360 56-141, R99H).
Assay [9] concerns the target PROP1 (Homo sapiens, UniProt O75360 56-141, F88S).
The target of assay [10] is VAX1 (Homo sapiens, UniProt Q5SQQ9 86-172).
In assay [11] the target is VAX1 (Homo sapiens, UniProt Q5SQQ9 86-172, T142I).
Assay [12] deals with VAX1 (Homo sapiens, UniProt Q5SQQ9 86-172, K157R).
VAX1 (Homo sapiens, UniProt Q5SQQ9 86-172, K157R), sequence (Q5SQQ9 86-172 K157R): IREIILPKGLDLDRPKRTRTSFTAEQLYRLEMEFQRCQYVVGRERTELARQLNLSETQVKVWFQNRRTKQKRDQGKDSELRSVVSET

VAX1 (Homo sapiens, UniProt Q5SQQ9 86-172), sequence (Q5SQQ9 86-172): as the sequence (Q5SQQ9 86-172 K157R) above, with R72K counted along it
VAX1 (Homo sapiens, UniProt Q5SQQ9 86-172, T142I), sequence (Q5SQQ9 86-172 T142I): as the sequence (Q5SQQ9 86-172 K157R) above, with T57I, R72K counted along it
ALX3 (Homo sapiens, UniProt O95076 139-225, N203S), sequence (O95076 139-225 N203S): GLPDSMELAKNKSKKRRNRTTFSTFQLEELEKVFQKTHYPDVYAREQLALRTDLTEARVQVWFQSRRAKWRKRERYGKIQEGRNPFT
ALX3 (Homo sapiens, UniProt O95076 139-225), sequence (O95076 139-225): as the sequence (O95076 139-225 N203S) above, with S65N counted along it
PROP1 (Homo sapiens, UniProt O75360 56-141, F88S), sequence (O75360 56-141 F88S): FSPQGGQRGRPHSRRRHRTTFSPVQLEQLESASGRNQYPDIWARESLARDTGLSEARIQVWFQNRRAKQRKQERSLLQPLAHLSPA
HOXA7 (Homo sapiens, UniProt P31268 116-202, W177C), sequence (P31268 116-202 W177C): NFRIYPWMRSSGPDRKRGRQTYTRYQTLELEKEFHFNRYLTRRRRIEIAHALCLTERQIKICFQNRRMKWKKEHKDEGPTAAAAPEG
ALX3 (Homo sapiens, UniProt O95076 139-225, L168Q), sequence (O95076 139-225 L168Q): as the sequence (O95076 139-225 N203S) above, with L30Q, S65N counted along it
PROP1 (Homo sapiens, UniProt O75360 56-141, R99H), sequence (O75360 56-141 R99H): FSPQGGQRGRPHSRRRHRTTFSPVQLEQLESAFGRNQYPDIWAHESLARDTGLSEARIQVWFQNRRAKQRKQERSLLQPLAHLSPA
PROP1 (Homo sapiens, UniProt O75360 56-141), sequence (O75360 56-141): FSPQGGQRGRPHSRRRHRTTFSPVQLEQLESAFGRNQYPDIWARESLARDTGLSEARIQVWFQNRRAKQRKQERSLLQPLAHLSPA
ALX3 (Homo sapiens, UniProt O95076 139-225, L168V), sequence (O95076 139-225 L168V): as the sequence (O95076 139-225 N203S) above, with L30V, S65N counted along it
HOXA7 (Homo sapiens, UniProt P31268 116-202), sequence (P31268 116-202): as the sequence (P31268 116-202 W177C) above, with C62W counted along it

With CGGCCACC, the binding signal with HOXA7 [1] is 8.41 upbm affinity estimate (log intensity, higher = more binding, comparable within an allelic series); in the assay with HOXA7 [2], 8.25 upbm affinity estimate (log intensity, higher = more binding, comparable within an allelic series).
With GGCGGACC, the binding signal with ALX3 [3] is 7.74 upbm affinity estimate (log intensity, higher = more binding, comparable within an allelic series); with ALX3 [4], 7.74 upbm affinity estimate (log intensity, higher = more binding, comparable within an allelic series); in the assay with ALX3 [5], 7.69 upbm affinity estimate (log intensity, higher = more binding, comparable within an allelic series); in the assay with ALX3 [6], 7.67 upbm affinity estimate (log intensity, higher = more binding, comparable within an allelic series).
For CATGATCA, the binding signal in the assay with ALX3 [3] was 9.26 upbm affinity estimate (log intensity, higher = more binding, comparable within an allelic series); in the assay with ALX3 [6], 8.21 upbm affinity estimate (log intensity, higher = more binding, comparable within an allelic series).
Take AGCTCCGC: the binding signal with NKX2-6 was 9.27 upbm affinity estimate (log intensity, higher = more binding, comparable within an allelic series).
Same read-out and setting: under CCGCCAGC stands 9.24 upbm affinity estimate (log intensity, higher = more binding, comparable within an allelic series).
Regarding GCGCTGCC, in the assay with PITX2, the binding signal was 8 upbm affinity estimate (log intensity, higher = more binding, comparable within an allelic series).
With CGCAGCGC, the binding signal with PROP1 [7] was 6.83 upbm affinity estimate (log intensity, higher = more binding, comparable within an allelic series); with PROP1 [8] it was 6.82 upbm affinity estimate (log intensity, higher = more binding, comparable within an allelic series); in the assay with PROP1 [9], 6.74 upbm affinity estimate (log intensity, higher = more binding, comparable within an allelic series).
In the case of AGGGCCCG, the binding signal in the assay with VAX1 [10] is 6.78 upbm affinity estimate (log intensity, higher = more binding, comparable within an allelic series); in the assay with VAX1 [11] it was 7.02 upbm affinity estimate (log intensity, higher = more binding, comparable within an allelic series); in the assay with VAX1 [12], 6.91 upbm affinity estimate (log intensity, higher = more binding, comparable within an allelic series).
As for GCAGTGGC, the binding signal with VAX1 [10] was 7.24 upbm affinity estimate (log intensity, higher = more binding, comparable within an allelic series); with VAX1 [11], 7.19 upbm affinity estimate (log intensity, higher = more binding, comparable within an allelic series); with VAX1 [12], 7.24 upbm affinity estimate (log intensity, higher = more binding, comparable within an allelic series).
